Drawing on PubChem BioAssay (NCATS), this text covers outcome and Potency for 45 molecules.

In assay [1] the target is 3',5'-cyclic-AMP phosphodiesterase 4B (Homo sapiens) (UniProt Q07343). Kind of assay: qHTS Assay for Inhibitors of PDE-IV (AID 607; active = well fitted activation curve with a large enough effect in the main read-out, with a control signal flat, not every such curve was filed as active). The essentials: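 ACTOne HEK293 cells carry a modified cAMP-gated CNG channel and express endogenous PDE4; plated 1000 cells/well, compounds up to 22.9 uM final. Membrane-potential dye fluorescence (ex 535/em 590) was read; parental cells received 10 uM forskolin + 100 uM RO 20-1724.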
3',5'-cyclic-AMP phosphodiesterase 4B (Homo sapiens), sequence (Q07343 whole entry, looked up): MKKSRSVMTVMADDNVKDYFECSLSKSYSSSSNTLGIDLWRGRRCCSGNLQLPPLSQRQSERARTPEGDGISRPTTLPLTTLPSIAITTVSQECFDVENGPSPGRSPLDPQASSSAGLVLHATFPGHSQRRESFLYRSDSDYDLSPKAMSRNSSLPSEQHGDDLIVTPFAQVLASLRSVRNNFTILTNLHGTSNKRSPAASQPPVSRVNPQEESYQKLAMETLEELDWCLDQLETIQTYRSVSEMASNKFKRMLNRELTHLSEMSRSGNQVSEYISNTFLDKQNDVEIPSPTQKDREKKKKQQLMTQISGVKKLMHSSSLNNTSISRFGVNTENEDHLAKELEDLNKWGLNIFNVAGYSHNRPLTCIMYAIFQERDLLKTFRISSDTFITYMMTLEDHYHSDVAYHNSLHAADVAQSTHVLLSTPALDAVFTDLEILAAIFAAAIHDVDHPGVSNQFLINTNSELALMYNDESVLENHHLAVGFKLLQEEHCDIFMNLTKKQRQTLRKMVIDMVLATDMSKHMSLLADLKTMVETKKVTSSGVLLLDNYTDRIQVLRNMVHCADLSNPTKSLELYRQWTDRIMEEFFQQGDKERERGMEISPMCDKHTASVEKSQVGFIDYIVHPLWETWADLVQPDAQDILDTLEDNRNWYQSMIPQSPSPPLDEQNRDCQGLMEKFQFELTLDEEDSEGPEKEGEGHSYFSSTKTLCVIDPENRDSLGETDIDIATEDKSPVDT

The nature of assay [2]: qHTS for Inhibitors of the vitamin D receptor (VDR): Hit Validation using a Texas Red Assay (AID 602201). Also: potency is read from the fitted curve at half-maximal effect. The essentials:
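After a 2-hour room-temperature incubation, polarization of Texas-Red emission was read (Ex 595 nm/Em 615 nm). Final mix contained 7 nM Texas Red, 1.5 uM VDR-LBD and LG19078.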

The target in assay [3] is Luciferin 4-monooxygenase (Photinus pyralis) (UniProt P08659). Kind of assay: Biochemical firefly luciferase enzyme assay for NPC (AID 624030).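 Also: purified P. pyralis luciferase at 10 nM with luciferin and ATP substrate; series mostly up to about 59 µM; nearly all actives have a fitted effect of over 70% in size.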 An outline of the steps:
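Direct inhibition of firefly luciferase enzyme (10 nM final, 50 mM Tris Acetate) assessed by luminescence within 5 minutes. Percent activity scaled between DMSO and PTC124 positive control, with concentration-effect curves classified by fit quality and response.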

Assay [4] addresses Cytochrome P450 2C9 (Homo sapiens) (UniProt P11712). Kind of assay: qHTS Assay for Inhibitors and Substrates of Cytochrome P450 2C9 (AID 883). Also: potency is read from the fitted curve at half-maximal effect; nearly all actives have a fitted effect of over 60% in size. The essentials:
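Inhibition of CYP2C9 is scored as loss of luminescence, with 57uM sulphaphenazole defining 100% inhibition. Substrate Luciferin-H is used at 100uM, equal to its KM; enzyme at 10nM in 25mM KPO4, 60 min at 37C with NADPH regeneration.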
Background: In qHTS, concentration-response curves come from the screen itself.

The target of assay [5] is Cytochrome P450 3A4 (Homo sapiens) (UniProt P08684). Kind of assay: qHTS Assay for Activators of Cytochrome P450 3A4 (AID 885). Also: nearly all actives have a fitted effect of over 65% in size. An outline of the steps: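 CYP3A4 activity: Luciferin-PPXE O-dealkylation, 25uM substrate, 200mM KPO4, RT throughout. Read-out is luciferase luminescence; higher values reflect activation.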
Cytochrome P450 3A4 (Homo sapiens), sequence (P08684 whole entry, looked up): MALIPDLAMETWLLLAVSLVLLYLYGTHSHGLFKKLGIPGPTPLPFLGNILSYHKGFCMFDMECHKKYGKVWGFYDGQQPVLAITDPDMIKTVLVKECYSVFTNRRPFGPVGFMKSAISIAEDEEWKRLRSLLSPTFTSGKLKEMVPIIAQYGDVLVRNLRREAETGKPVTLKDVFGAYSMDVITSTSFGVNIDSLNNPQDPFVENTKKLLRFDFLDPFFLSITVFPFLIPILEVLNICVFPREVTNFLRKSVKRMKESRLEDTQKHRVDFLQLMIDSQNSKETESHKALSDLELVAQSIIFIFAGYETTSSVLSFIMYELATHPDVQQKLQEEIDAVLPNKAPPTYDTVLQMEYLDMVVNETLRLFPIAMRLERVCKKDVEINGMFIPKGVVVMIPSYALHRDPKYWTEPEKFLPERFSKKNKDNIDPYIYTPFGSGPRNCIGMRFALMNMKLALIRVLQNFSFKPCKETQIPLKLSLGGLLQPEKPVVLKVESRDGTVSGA
In assay [6] the target is Cytochrome P450 2C19 (Homo sapiens) (UniProt P33261). Kind of assay: qHTS Assay for Inhibitors and Substrates of Cytochrome P450 2C19 (AID 899). Also: potency is read from the fitted curve at half-maximal effect; nearly all actives have a fitted effect of over 60% in size. The essentials:
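5nM enzyme + 10uM Luciferin-H EGE (=KM), 50mM KPO4; cpd pin-transferred, 10 min 37C; NADPH regen, 60 min 37C; stopped w/ luciferin detection reagent, 20 min; luminescence. Normalized to 57uM ketoconazole (AC100).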

The nature of assay [7]: qHTS for Inhibitors of the vitamin D receptor (VDR): Hit Validation using a Cytotoxicity Assay (AID 602204).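 Also: cells co-treated with VDR agonist LG190178 at 300 nM; potency is read from the fitted curve at half-maximal effect; nearly all actives have a fitted effect of over 75% in size.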 An outline of the steps: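 Luminescence proportional to cellular ATP reports viability. Cells (20,000 per well) rested 4 h, were treated with compounds for 18 h, then incubated 30 min with detection reagent. Controls: cycloheximide (high) and DMSO.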
Assay [8] concerns the target Tumor susceptibility gene 101 protein (Homo sapiens) (UniProt Q99816). Kind of assay: qHTS Assay for Iinhibitors of HIV-1 Budding by Blocking the Interaction of PTAP/TSG101: Hit Validation (AID 651600). Also: potency is read from the fitted curve at half-maximal effect; nearly all actives have a fitted effect of over 70% in size. An outline of the steps:
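Fluorescence polarization binding assay: Tsg101 binding domain (10 uM final) pre-dispensed with compounds, then FITC-labeled PTAP-motif peptide (50 nM final) added; 20 min at r.t. in HEPES pH 7.5 buffer with NaCl, Tween 20, EDTA, TCEP.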

Assay [9] addresses ATPase family AAA domain-containing protein 5 (Homo sapiens) (UniProt Q96QE3). Kind of assay: qHTS screen for small molecules that inhibit ELG1-dependent DNA repair in human embryonic kidney (HEK293T) cells expressing luciferase-tagged ELG1: Hit Confirmation using MMS Stimulated ELG1 (AID 624249). Also: nearly all actives have a fitted effect of over 60% in size. Also: potency is read from the fitted curve at half-maximal effect. The essentials: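 MMS-stimulated (10 µM final) ELG1-luc HEK293T cells; compound added ~5 h after plating at 2,000 cells/well; Amplight luminescence after 16 h; lower signal = inhibition.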

Assay [10] shares this target. Kind of assay: HTS assay for small molecules that inhibit ELG1-dependent DNA repair in human embryonic kidney (HEK293T) cells expressing luciferase-tagged ELG1: Hit Confirmation (AID 624248). Also: nearly all actives have a fitted effect of over 55% in size. Also: potency is read from the fitted curve at half-maximal effect. An outline of the steps:
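Suppression of ELG1-luciferase signal was read by ONE-Glo luminescence in HEK293T reporter cells after 16 h at 37 C co-treatment with compound and 5-fluorouridine as DNA-damaging agent.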

SMILES strings stand for the structures. Records with an inconclusive call do not appear. This is one part of the list. Entries that show only a call come without a potency. Calls of active or inactive are those of the source. Unless noted, calls follow the shape of the dose curve; as a rule, active = well fitted curve in the direction sought with a large enough effect; inconclusive = small, poorly fitted or top-dose-only effect, or another doubt; inactive = no such curve, though single readings can be large; an effect the other way counts as inactive or inconclusive.

Luciferin 4-monooxygenase (Photinus pyralis), sequence (P08659 whole entry, looked up): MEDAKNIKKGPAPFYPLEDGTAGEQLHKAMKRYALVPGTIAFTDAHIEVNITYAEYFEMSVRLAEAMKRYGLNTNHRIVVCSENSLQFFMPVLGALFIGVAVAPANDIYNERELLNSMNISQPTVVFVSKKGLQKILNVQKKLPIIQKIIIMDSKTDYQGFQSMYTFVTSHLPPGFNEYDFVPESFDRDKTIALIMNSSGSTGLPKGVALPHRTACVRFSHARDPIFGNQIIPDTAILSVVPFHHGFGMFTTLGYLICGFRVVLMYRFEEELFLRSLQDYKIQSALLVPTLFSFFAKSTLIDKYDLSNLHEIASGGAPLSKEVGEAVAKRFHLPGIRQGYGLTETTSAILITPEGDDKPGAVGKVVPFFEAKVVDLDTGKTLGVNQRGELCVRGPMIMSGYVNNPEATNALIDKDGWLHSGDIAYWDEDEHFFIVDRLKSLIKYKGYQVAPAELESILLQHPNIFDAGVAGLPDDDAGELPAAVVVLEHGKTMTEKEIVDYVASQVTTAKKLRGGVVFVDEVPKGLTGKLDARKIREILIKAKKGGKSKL
ATPase family AAA domain-containing protein 5 (Homo sapiens), sequence (Q96QE3 whole entry, looked up, the tested form may be a part): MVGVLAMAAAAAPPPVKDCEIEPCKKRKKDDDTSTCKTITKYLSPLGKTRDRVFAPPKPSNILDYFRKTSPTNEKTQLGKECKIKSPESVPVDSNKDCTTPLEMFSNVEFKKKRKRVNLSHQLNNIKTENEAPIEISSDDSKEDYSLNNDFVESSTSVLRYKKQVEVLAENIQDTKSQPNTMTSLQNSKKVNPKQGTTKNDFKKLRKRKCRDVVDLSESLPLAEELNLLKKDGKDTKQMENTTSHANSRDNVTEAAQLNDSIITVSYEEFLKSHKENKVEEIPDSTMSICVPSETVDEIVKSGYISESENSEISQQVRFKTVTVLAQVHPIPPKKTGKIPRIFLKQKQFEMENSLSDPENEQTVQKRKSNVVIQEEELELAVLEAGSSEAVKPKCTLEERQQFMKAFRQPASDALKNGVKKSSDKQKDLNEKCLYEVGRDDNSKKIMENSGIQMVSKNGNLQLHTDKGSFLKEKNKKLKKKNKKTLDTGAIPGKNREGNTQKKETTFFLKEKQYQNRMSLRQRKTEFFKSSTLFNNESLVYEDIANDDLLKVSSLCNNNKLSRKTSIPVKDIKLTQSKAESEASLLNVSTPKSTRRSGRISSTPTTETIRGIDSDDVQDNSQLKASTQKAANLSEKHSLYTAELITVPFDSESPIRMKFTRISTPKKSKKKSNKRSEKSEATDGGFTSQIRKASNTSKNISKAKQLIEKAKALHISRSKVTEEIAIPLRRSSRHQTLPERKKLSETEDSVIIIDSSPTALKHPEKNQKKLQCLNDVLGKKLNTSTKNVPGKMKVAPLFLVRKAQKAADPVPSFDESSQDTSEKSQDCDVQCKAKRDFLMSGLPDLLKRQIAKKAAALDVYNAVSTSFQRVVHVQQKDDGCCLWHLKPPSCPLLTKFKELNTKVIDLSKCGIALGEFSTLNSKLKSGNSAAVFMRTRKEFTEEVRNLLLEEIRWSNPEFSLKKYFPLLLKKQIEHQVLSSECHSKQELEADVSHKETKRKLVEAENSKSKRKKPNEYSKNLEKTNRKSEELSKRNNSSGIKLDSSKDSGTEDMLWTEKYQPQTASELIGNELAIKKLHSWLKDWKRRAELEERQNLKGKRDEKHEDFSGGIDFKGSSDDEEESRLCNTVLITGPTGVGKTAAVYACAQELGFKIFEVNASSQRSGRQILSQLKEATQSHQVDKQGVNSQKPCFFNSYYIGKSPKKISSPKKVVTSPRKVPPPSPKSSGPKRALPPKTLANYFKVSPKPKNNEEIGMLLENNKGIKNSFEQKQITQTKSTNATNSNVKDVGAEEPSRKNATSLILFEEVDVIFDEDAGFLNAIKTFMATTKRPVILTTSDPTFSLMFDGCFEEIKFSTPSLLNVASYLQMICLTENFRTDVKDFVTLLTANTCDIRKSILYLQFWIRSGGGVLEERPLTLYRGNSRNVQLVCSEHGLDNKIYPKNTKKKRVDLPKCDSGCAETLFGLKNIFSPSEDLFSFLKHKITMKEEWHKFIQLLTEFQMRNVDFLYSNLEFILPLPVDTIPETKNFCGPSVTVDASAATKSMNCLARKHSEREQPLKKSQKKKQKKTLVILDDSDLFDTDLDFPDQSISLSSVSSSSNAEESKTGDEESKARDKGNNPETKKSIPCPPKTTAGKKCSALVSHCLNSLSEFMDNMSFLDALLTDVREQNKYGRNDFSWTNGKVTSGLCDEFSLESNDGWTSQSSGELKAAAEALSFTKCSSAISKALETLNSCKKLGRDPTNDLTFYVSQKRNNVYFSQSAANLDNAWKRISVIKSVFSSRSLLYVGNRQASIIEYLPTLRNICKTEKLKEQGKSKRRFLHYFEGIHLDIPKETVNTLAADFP
Tumor susceptibility gene 101 protein (Homo sapiens), sequence (Q99816 whole entry, looked up, the tested form may be a part): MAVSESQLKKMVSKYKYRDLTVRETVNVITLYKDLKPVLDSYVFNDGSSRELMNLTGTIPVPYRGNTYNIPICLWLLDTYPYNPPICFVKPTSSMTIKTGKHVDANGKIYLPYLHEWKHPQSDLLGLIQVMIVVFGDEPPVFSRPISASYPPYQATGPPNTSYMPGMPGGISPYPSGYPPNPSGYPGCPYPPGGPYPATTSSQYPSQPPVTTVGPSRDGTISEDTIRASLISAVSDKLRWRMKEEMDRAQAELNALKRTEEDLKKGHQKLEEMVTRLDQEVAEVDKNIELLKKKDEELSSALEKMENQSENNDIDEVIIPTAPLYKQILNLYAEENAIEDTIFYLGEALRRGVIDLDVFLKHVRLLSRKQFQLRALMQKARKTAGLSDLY
Cytochrome P450 2C9 (Homo sapiens), sequence (P11712 whole entry, looked up): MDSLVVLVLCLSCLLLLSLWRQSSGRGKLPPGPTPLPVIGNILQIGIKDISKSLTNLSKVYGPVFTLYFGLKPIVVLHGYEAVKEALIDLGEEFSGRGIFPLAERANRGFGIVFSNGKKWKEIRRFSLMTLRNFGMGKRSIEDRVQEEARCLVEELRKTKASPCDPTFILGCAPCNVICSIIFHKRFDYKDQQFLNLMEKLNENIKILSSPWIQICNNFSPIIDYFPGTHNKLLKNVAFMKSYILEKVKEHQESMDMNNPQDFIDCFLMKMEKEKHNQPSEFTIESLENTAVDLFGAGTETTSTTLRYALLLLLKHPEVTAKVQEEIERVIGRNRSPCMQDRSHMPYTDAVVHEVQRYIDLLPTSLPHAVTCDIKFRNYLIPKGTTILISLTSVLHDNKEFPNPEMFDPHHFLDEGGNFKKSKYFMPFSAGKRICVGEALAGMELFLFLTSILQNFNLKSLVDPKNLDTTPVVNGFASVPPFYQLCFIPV
Cytochrome P450 2C19 (Homo sapiens), sequence (P33261 whole entry, looked up): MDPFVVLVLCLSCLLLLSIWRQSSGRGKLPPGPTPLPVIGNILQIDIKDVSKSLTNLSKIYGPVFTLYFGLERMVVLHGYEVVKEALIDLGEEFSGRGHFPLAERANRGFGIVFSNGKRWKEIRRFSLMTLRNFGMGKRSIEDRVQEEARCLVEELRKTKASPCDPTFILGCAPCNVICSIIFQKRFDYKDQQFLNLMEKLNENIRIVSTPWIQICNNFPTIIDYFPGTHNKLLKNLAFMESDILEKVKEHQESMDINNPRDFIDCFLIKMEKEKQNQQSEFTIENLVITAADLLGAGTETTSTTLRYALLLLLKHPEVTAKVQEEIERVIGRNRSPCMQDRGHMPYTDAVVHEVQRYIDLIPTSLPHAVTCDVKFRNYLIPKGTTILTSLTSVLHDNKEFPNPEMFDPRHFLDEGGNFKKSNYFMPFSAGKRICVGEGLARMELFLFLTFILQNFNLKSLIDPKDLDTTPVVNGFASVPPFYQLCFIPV

`COC(=O)[C@@]1(Cc2ccc(OC)cc2)[C@H]2c3cc(C(=O)N4CCCC4)n(CCc4ccccn4)c3C[C@H]2CN1C(=O)c1ccccc1`: the molecule was called inactive in assay [1].

As for `CCN(CC)c1ccc(NC(=O)c2ccccc2)cc1S(=O)(=O)Nc1ccccc1OC`, the Potency in assay [2] is 10 µM (active).

As to `COC(=O)C1=C(C)NC(C)=C(C(=O)O[C@H]2CCN(Cc3ccccc3)C2)C1c1cccc([N+](=O)[O-])c1` (stereo partly drawn), the Potency result in assay [3] was “inactive”.

Turning to `COC(=O)[C@@]1(Cc2ccc(F)cc2)[C@H]2c3cc(C(=O)N(C)C)n(Cc4ccc(O)c(OC)c4)c3C[C@H]2CN1C(=O)c1ccccc1`, the call in assay [1] was inactive.

For `COC(=O)[C@@]1(Cc2ccc(F)cc2)[C@H]2c3cc(C(=O)N(C)C)n(Cc4ccccc4)c3C[C@H]2CN1C(=O)c1ccccc1`, the outcome in [1] was inactive.

Consider `CCN(CC)S(=O)(=O)c1cc(NC(=O)c2ccc3c(c2)NC(=O)C(C)S3)ccc1C` (stereo not drawn), for which, in assay [2], the Potency result is “inactive”.

As to `CC(NC(CCc1ccccc1)C(=O)O)C(=O)N1CCCC1C(=O)O` (stereo not drawn), the Potency result in assay [3] is “inactive”.

For `CN(C)c1ccc(C(=S)N2CCN(c3ccc([N+](=O)[O-])cc3)CC2)cc1`, in assay [2], the Potency entry is “inactive”.

`CO/N=C1/CC2(CC3CC(C/C=C(/C)CC(C)/C=C\C=C4\COC5C(O)C(C)=CC(C(=O)O3)C45O)O2)OC(/C(C)=C/C(C)C)C1C` (stereo not drawn): in assay [3], the Potency result is “inactive”.

As to `CNc1ccc(Br)cc(C(=O)/C=C/c2cccc(Cl)c2Cl)c1=O`, the Potency in assay [2] was 3.55 µM (active).

`CC(=O)O[C@H](C)OC(=O)[C@@H](C)c1ccc(-c2ccccc2)c(F)c1`: the Potency result in assay [3] is “inactive”.

With `COC(=O)[C@@]1(Cc2ccc(OC)cc2)[C@H]2c3cc(C(=O)N(C)C)n(Cc4cccc5ccccc45)c3C[C@H]2CN1C(=O)c1ccccc1`, the molecule was called inactive in assay [1].

For the molecule `O=C(COc1ccc(Cl)cc1)Nc1sc2c(c1C(=O)Nc1cccc(Cl)c1)CCCC2`, in assay [2], the Potency is 8.91 µM (active).

In the case of `CC1(C)S[C@@H]2[C@H](NC(=O)[C@H](N)c3ccccc3)C(=O)N2[C@@H]1C(=O)OCOC(=O)[C@@H]1N2C(=O)C[C@@H]2S(O)(O)C1(C)C`, in assay [3], the Potency entry is “inactive”.

As for `Cc1cccc(/C=C/C(=O)c2ccc([N+](=O)[O-])o2)c1`, the Potency in [2] is 1.78 µM (active).

As to `CC(CN1CCOCC1)C(Cc1ccccc1)(Cc1ccccc1)C(=O)N1CCCC1` (stereo not drawn), the Potency result in assay [3] was “inactive”.

Take `CC(=O)O[C@@H]1C(=O)O[C@H]2[C@@H]1OC(=O)[C@@H]2OC(C)=O`: the Potency entry in assay [3] was “inactive”.

On to `COC(=O)[C@@]1(Cc2ccc(OC)cc2)[C@H]2c3cc(C(=O)N4CCCC4)n(CCCNc4ncc(C(F)(F)F)cc4Cl)c3C[C@H]2CN1C(=O)c1ccccc1`, for which the result in [1] was inactive. Further, the Potency in assay [4] is 7.94 µM (active); in [6] it was 3.16 µM (active). Besides, the Potency entry in [5] is “inactive”.

For the molecule `COC(=O)[C@@]1(Cc2ccc(F)cc2)[C@H]2c3cc(C(=O)N(C)C)n(Cc4ccsc4Br)c3C[C@H]2CN1C(=O)c1ccccc1`, in [1], the molecule was classed as inactive.

As for `CCCC/C=C/C(NC(=O)OCc1ccccc1Cl)c1ccccc1` (stereo not drawn), in assay [1], the outcome was inactive.

In the case of `O=C(Cc1ccccc1Cl)NC1(O)C(=O)c2ccccc2C1=O`, in assay [2], the Potency entry was “inactive”.

Consider `Cc1ccc(CNC(=O)[C@H](C)[C@H]2C[C@]2(C)[C@H](NC(=O)OCc2ccccc2)c2ccccc2)o1`, for which, in assay [1], the molecule was called inactive.

In the case of `COC(=O)[C@@]1(Cc2ccc(F)cc2)[C@H]2c3cc(C(=O)N(C)C)n(CCSCCO)c3C[C@H]2CN1C(=O)c1ccccc1`, in assay [1], the outcome was inactive.

For the molecule `CCC/C=C(\CCC)C(NC(=O)CCc1ccccc1)c1ccc(C(F)(F)F)cc1` (stereo not drawn), the outcome in assay [1] was inactive.

As to `CCCCCCCC(=O)CC[C@H]1[C@@H](C/C=C/CCCC(=O)OC(C)C)[C@@H](O)C[C@H]1O`, in [3], the Potency result was “inactive”.

In the case of `CO/N=C(\C(=O)N[C@@H]1C(=O)N2C(C(=O)[O-])=C(C[n+]3cccc4c3CCCC4)CS[C@H]12)c1csc(N)n1`, the Potency entry in assay [3] was “inactive”.

For `Cc1cccc([C@H]2[C@@H]3C=CC[C@@H](C)[C@@H]3C(=O)N2Cc2ccccc2)c1`, in [7], the Potency was 23.8 µM (active).

For `CCC(=O)Nc1cccc(C(=O)/C=C/c2cc(Br)ccc2OC)c1`, the Potency in [2] was 28.2 µM (active).

Regarding `COC(=O)[C@@]1(Cc2ccc(OC)cc2)[C@H]2c3cc(C(=O)N(C)C)n(Cc4ccc(C)c(F)c4F)c3C[C@H]2CN1C(=O)c1ccccc1`, in assay [1], the outcome was inactive.

As to `CCN(CC)c1ccc(NC(=O)c2cccc(C)c2)cc1S(=O)(=O)Nc1ccccc1OC`, the Potency result in [2] was “inactive”.

Consider `COC(=O)[C@@]1(Cc2ccc(OC)cc2)[C@H]2c3cc(C(=O)N4CCCC4)n(CCN4CCOCC4)c3C[C@H]2CN1C(=O)c1ccccc1`, for which, in assay [1], the molecule was called inactive.

Regarding `COc1ccc(OC)c(-c2c3cc(O)c(=O)cc-3oc3cc(O)c(O)cc23)c1`, the Potency in [2] is 8.91 µM (active); in [8], 32.6 µM (active).

Turning to `O=C1OC2C(O)C(O)OC2C1O` (stereo not drawn), the Potency result in assay [3] is “inactive”.

As for `COc1ccc(NS(=O)(=O)c2ccc(Oc3c(C#N)cccc3C#N)cc2)cc1`, in [9], the Potency was 3.15 µM (active).

Turning to `CC(=O)c1c(C)n(-c2ccc(C)cc2)c2ccc(O)cc12`, the Potency result in assay [10] and in assay [9] was “inactive” in each case.

`O=C(C1CCCN(S(=O)(=O)c2ccccc2)C1)N1CCN(c2ccc(F)cc2)CC1` (stereo not drawn): the Potency in assay [9] is 4.45 µM (active).

On to `Cc1ccccc1NC(=O)CSc1nc2ccc(Nc3nc(N4CCOCC4)nc(N4CCOCC4)n3)cc2s1`, for which the Potency in assay [10] was 3.15 µM (active).

Consider `COc1ccc(NC(=O)c2sc3nc(C)nc(N4CCN(c5ccccn5)CC4)c3c2C)c(OC)c1`, for which, in [10], the Potency was 3.97 µM (active).

Regarding `COc1ccc(-c2nn(-c3ccccc3)cc2/C=C\C(=O)N2CCOCC2)cc1[N+](=O)[O-]`, the Potency in assay [10] was 1.41 µM (active). For the same molecule, in assay [9], the Potency entry was “inactive”.

`COc1ccc(S(=O)(=O)Nc2ccc3oc(C)c(C(C)=O)c3c2)cc1`: the Potency in assay [9] was 3.97 µM (active).

Consider `CCOC(=O)c1cccc(NC(=O)C2CCN(c3ncnc4c3nc3n4CCCCC3)CC2)c1`, for which the Potency in assay [10] was 3.97 µM (active).

Turning to `COc1ccc(NC(C)=O)cc1NC(=O)CN1CCN(C2c3ccccc3-c3ccccc32)CC1`, in assay [10], the Potency was 2.81 µM (active).

On to `CC12CCC(C(=O)N3CCN(c4ncccn4)CC3)(c3nc4ccccc4nc31)C2(C)C` (stereo not drawn), for which the Potency in assay [10] was 7.91 µM (active).

As for `COc1ccccc1C(=O)Nc1ccc(C)c(S(=O)(=O)N2CCCCC2)c1`, the Potency in assay [10] and in assay [9] was 14.1 µM (active) in each case.

As to `CS(=O)(=O)c1ccc2nc(NC(=O)C3CCCCC3)sc2c1`, the Potency in [10] was 6.28 µM (active). Besides, the Potency result in assay [9] is “inactive”.
